Results on 40 compounds are retold here after PubChem BioAssay (NCI).

Values joined by “and” are separate entries in the source; they are usually repeats but may differ in a detail not shown here. Equal values may be shown once. About 83,000 compounds went through this panel and 20% of them were active in at least one assay; those are over-represented in the sample as a whole.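 Plates (96-well) were seeded with cells, treated with compound at one concentration, and incubated for 48 hours before percent growth was determined.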 Active and inactive are the calls of the source. The calls were made as follows: active = growth percent below 10; inactive = the rest.

The test has as its system MDA-MB-468 breast. The experiment in a line: NCI-60 one-dose screen, 48 h (100 = growth as untreated, 0 = no growth, -100 = all killed). The settings on record: 10 µM unless noted.
Turning to `CCOC(=O)C(Cc1ccccc1)n1c(O)c(C=Nc2ccc(C(=O)OCCN(CC)CC)cc2)sc1=O` (stereo not given), the growth is 82.6% (inactive).

Take `O=C(CN1CCN(c2cc3c(cc2F)c(=O)c(C(=O)O)cn3C2CC2)CC1)Nc1ccc(C(=O)/C=C/c2ccccc2)cc1`: the growth is 33.8% (inactive).

For the compound `CCOC(=O)c1c2c(n3ccc(NC(=O)CCN4CCCC4)cc13)C(=O)c1ncccc1C2=O`, the growth is -82% (active).

In the case of `c1ccc(CO[C@H]2CO[C@H]3[C@@H]2OC[C@H]3OCc2ccccc2)cc1`, the growth is 112% (inactive). The same measure for `CCOC(=O)c1c(C)nc2c(c1N)/C(=C/c1cc(OC)c(OC)c(OC)c1)C(=O)N2c1ccc(OC)cc1`: 56% (inactive); for `Cc1nn(-c2ccccc2)c(Cl)c1/C=C(/NC(=O)c1ccccc1)c1nc2ccccc2[nH]1`: 113% (inactive). In the case of `NS(=O)(=O)c1ccc(-n2nc(-c3ccccc3)ccc2=O)cc1`, the growth was 104% (inactive). As to `COc1ccc(OC)c(C(=O)c2oc3ccc(Br)cc3c2N)c1`, the growth was 23.6% (inactive). Next, `CN(C)CCS(=O)(=O)Nc1cc(-c2ccc3ncc(C#N)c(Nc4ccc(F)c(Cl)c4)c3c2)cnc1Cl`: -77.8% (active); `CCOC(=O)C1=C(C)N2C(=NC3=C(CCC/C3=C\c3ccc(Cl)cc3)C2c2ccc(Cl)cc2)S1` (stereo not given): 4.45% (active). Next, `CCOP(=O)(OCC)OC[C@]12CCC(C)(C)C=C1[C@H]1CC[C@@H]3[C@@]4(C)CC[C@H](OP(=O)(OCC)OCC)C(C)(C)[C@@H]4CC[C@@]3(C)[C@]1(C)CC2`: -16.8% (active); `O=C1C(Cl)=C(Nc2ccc(S(=O)(=O)N3CCOCC3)cc2)C(=O)c2ccccc21`: 74.1% (inactive); `COc1cc(Cl)cc(-c2nn(-c3cccc(NC(=O)Nc4ccc(Cl)c(Cl)c4)c3)cc2-c2ccncc2)c1`: 0.718% (active). The same measure for `COc1cc(CN2CCO[C@H](COc3cccc(F)c3)C2)ccc1Cl`: 11.4% (inactive); for `N#CCc1csc(Cc2ccccc2)n1`: 107% (inactive); for `CC1CCC(C(=O)O)N1` (stereo not given): 106% (inactive). `O=C(/C=C/c1ccccc1)c1c[nH]c2ccccc2c1=O`: the growth is -52.7% (active). Next, `COc1ccc(-c2cc(-c3cc(OC)ccc3OC)nc(N)c2C#N)cc1`: 70.2% (inactive); `COc1ccc(S(=O)(=O)c2ccc(C(N)=O)cc2)cc1NC(=O)c1[nH]c(C)c2c1CCCCC2=O`: 31.9% (inactive). Regarding `N#Cc1ccc(O)c(C2=NCC(Cc3ccccc3)O2)c1` (stereo not given), the growth is 33.5% (inactive). The same measure for `CC1=C[C@H]2c3c(c(O)c(O)c4oc5cc(O)cc(O)c5c(=O)c34)[C@H](c3cc(O)c(O)c4oc5cc(O)cc(O)c5c(=O)c34)[C@H]2C(C)(C)C1`: 3.99% (active) and -26.3% (active); for `COc1cccc(-c2cc(C(=O)Nc3ccc(/C=C/c4ccc(OC5CCN(C)CC5)cc4)cc3)ccc2OC)c1`: -36.4% (active).

Turning to `O=C(c1nc2ccccc2[nH]1)C1[C@@H](c2cccc(O)c2)C2CC3CCCCC3N2[C@@]12C(=O)Nc1cc(Cl)ccc12` (stereo not given in full), the growth was 32.5% (inactive).

Turning to `OC[C@@H](O)C(O[C@@H]1O[C@H](CO)[C@H](O)[C@H](O)[C@H]1O)[C@H](O)[C@@H](O)CO` (stereo not given in full), the growth was 94.7% (inactive). Next, `Cc1nc(-c2ccccc2)cc2c(O)c(C(=O)N/N=C/Cc3ccccc3)[nH]c(=O)c12`: 111% (inactive); `CCN(CC)CCCCCCNc1cc(OC)c(Cl)c2cccnc12`: 32.1% (inactive). Next, `CCN1CCN(c2nc3ccccc3c3c(=O)c4ccccc4sc23)CC1`: 35.5% (inactive); `O=C1OCC2=C1C(c1cccc(Br)c1)c1cc3c(cc1N2CCO)OCCO3` (stereo not given): 24.7% (inactive); `O=C1c2cc(Br)ccc2-n2c1nc1cc(Br)ccc1c2=O`: 76.6% (inactive). As to `CCCCCCCCCCCCOC(=N)N(C)C`, the growth was 104% (inactive). In the case of `N#CSCc1cc(Cl)c(CSC#N)cc1Cl`, the growth is 66% (inactive). For the compound `CC1CC(=O)C2=C(C1)Nc1ccc(Br)cc1CC2c1c[nH]c2ccc(Br)cc12` (stereo not given), the growth was -3.65% (active). As for `CCc1ccc(NC(=O)N[C@@H](Cc2cc(F)cc(F)c2)C(=O)N[C@@H]2C(=O)N3C[C@H](O)C[C@H]3C(=O)N3CCOC[C@H]3C(=O)N[C@@H](C)C(=O)N3C[C@H](C)C[C@H]3C(=O)O[C@H]2C)cc1`, the growth is 14.8% (inactive). The same measure for `NCCNc1ccc([N+](=O)[O-])cc1`: 110% (inactive); for `O=C(NCCNC(c1ccccc1)C(NCCNC(=O)c1ccccc1)c1ccccc1)c1ccccc1` (stereo not given): 81.5% (inactive); for `CC(CCC(=O)O)[C@H]1CCC2C3C(=O)C[C@@H]4CC(=O)CC[C@]4(C)C3CC(=O)[C@@]21C` (stereo not given in full): 112% (inactive). As to `COc1cc(C2C3=C(COC3=O)N(CCO)c3cc4c(cc32)CCC4)cc(OC)c1O` (stereo not given), the growth was -21.7% (active). Next, `CCCCn1c(=O)c2c(nc(NCCc3ccc(O)c(O)c3)n2CCC)n(CCCC)c1=O`: 82.2% (inactive); `COc1cc2nc(N3CCCC3)nc(Nc3ccccc3)c2cc1OC`: -38.2% (active); `Cc1cc(O)cc(-c2nn(C)cc2-c2cc(N3CCOCC3)nc(-c3cccnc3)n2)c1`: -3.22% (active).
